Data from PubChem BioAssay (EPA / NIEHS).
Records with an inconclusive call do not appear. The source holds several records for some structures; these can differ, active in one and inactive in another. Activity calls are given as the source filed them. Rule for the calls, unless noted: active = hit-call score of the fitted dose curve at least 0.9, where 1 is the maximum; inconclusive = response in the unintended direction; inactive = score below 0.9.

Columns and labels:
[1] = BSK_3C_Proliferation: Cell Proliferation Assessment in the BioMAP Diversity Plus: 3C Assay (AID 2283006; active = hit-call score of the fitted dose curve at least 0.9, where 1 is the maximum; inactive = score below 0.9;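 for AC50: potency may reflect either rise or fall in cell number versus DMSO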); details: primary human endothelial cells (HUVEC)
How it was run: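 HUVEC, sub-confluent; 48 h chemical exposure; 10% TCA fix, 0.1% SRB stain, A560 total protein. Gain or loss of signal fitted both directions vs DMSO control.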

[2] = molecular target: Peroxisome proliferator-activated receptor gamma (Homo sapiens) (UniProt P37231); experiment: ATG_PPARg_TRANS: Attagene TRANS-FACTORIAL HepG2 Assay for human Peroxisome Proliferator-activated Receptor-gamma (PPARg) (AID 2283007)
Sequence of Peroxisome proliferator-activated receptor gamma (Homo sapiens) (P37231 whole entry, looked up, the tested form may be a part): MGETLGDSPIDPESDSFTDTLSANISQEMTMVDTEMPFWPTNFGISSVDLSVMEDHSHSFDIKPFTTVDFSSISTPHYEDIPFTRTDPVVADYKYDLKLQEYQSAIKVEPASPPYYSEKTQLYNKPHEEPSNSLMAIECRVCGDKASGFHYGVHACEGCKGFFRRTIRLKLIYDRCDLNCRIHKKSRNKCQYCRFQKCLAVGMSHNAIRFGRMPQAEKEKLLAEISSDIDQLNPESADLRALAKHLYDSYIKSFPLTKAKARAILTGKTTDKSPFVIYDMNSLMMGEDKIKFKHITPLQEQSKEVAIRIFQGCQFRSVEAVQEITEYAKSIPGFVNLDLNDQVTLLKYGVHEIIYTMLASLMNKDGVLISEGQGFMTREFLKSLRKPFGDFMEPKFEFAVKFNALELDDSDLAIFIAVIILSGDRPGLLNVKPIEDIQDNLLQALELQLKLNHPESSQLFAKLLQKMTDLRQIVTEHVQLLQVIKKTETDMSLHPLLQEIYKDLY
How it was run: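 Gain-of-signal endpoint relative to DMSO, derived from reporter mRNA levels quantified by RT-PCR and capillary electrophoresis. Cells were HepG2 transiently expressing a chimeric NR-Gal4 construct with GAL4-UAS reporters, exposed to chemicals for 24 h.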

[3] = molecular target: Nuclear receptor subfamily 1 group I member 2 (Homo sapiens) (UniProt O75469); experiment: ATG_PXR_TRANS: Attagene TRANS-FACTORIAL HepG2 Assay for human Pregnane X Receptor (PXR) (AID 2283008)
Sequence of Nuclear receptor subfamily 1 group I member 2 (Homo sapiens) (O75469 whole entry, looked up, the tested form may be a part): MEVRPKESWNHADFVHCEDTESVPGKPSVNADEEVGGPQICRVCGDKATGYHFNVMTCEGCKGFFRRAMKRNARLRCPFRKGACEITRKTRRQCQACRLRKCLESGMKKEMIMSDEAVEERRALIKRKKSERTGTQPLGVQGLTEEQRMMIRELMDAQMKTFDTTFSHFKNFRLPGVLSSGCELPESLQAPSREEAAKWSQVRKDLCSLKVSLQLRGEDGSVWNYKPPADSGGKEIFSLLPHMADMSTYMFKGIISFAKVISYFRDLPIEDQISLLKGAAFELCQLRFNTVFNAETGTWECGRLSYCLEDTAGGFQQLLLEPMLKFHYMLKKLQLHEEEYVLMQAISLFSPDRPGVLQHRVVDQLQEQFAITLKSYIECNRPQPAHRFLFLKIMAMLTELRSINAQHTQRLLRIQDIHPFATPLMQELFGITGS
How it was run: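 Transient HepG2 transfectants carrying multiplexed reporter transcription units; PXR activity read through a Gal4 chimera. 24 h exposure. RT-PCR/CE fluorescence; upward curve fit referenced to DMSO.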

[4] = molecular target: human RAR-related Orphan Receptor beta (RORb), RORB (gene 6096) (UniProt Q92753); experiment: ATG_RORb_TRANS: Attagene TRANS-FACTORIAL HepG2 Assay for human RAR-related Orphan Receptor beta (RORb) (AID 2283010)
Sequence of human RAR-related Orphan Receptor beta (RORb), RORB (gene 6096) (Q92753 whole entry, looked up, the tested form may be a part): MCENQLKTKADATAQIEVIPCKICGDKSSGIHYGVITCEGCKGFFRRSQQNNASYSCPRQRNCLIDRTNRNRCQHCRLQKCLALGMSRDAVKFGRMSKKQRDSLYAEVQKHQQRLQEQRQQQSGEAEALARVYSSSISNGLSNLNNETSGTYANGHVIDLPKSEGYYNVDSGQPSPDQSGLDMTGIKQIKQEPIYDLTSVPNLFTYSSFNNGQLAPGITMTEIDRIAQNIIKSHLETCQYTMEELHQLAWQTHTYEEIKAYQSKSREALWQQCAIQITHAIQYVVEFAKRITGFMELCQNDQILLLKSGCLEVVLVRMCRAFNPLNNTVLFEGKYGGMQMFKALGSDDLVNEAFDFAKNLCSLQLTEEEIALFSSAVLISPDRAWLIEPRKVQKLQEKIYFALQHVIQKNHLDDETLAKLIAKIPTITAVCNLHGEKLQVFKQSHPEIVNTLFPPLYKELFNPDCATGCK
How it was run: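 HepG2, transient MRTU transfection (GAL4-UAS reporters, exogenous NR-Gal4 chimeras); 24 h compound exposure; total RNA → RT-PCR → 6-FAM primer extension → HpaI digest → CE fluorescence. Positive direction vs DMSO baseline.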

[5] = molecular target: human RAR-related Orphan Receptor gamma (RORg), RORC (gene 6097) (UniProt P51449); experiment: ATG_RORg_TRANS: Attagene TRANS-FACTORIAL HepG2 Assay for human RAR-related Orphan Receptor gamma (RORg) (AID 2283011)
Sequence of human RAR-related Orphan Receptor gamma (RORg), RORC (gene 6097) (P51449 whole entry, looked up, the tested form may be a part): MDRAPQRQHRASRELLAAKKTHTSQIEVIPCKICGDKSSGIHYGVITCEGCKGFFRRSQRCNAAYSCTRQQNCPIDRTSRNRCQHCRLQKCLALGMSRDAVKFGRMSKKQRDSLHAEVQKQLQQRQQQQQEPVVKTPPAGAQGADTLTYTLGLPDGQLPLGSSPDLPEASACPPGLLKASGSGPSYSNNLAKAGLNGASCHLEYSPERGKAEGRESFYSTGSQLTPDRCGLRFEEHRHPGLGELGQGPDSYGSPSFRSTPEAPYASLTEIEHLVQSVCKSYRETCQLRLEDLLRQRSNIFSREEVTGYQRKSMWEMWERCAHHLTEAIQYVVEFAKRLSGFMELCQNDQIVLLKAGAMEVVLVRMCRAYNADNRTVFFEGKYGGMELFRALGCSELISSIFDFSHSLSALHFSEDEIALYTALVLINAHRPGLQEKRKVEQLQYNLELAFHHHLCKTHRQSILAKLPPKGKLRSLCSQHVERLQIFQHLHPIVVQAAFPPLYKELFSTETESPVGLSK
How it was run: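 Readout: reporter transcript induction (RT-PCR, fluorescent primer extension, capillary electrophoresis) after 24 h compound exposure of transiently transfected HepG2 cells carrying a RORg-Gal4 chimera and GAL4-UAS reporters; DMSO served as baseline, with increasing signal fitted.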

[6] = molecular target: Retinoic acid receptor RXR-alpha (Homo sapiens) (UniProt P19793); experiment: ATG_RXRa_TRANS: Attagene TRANS-FACTORIAL HepG2 Assay for human Retinoid X Receptor alpha (RXRa) (AID 2283012)
Sequence of Retinoic acid receptor RXR-alpha (Homo sapiens) (P19793 whole entry, looked up, the tested form may be a part): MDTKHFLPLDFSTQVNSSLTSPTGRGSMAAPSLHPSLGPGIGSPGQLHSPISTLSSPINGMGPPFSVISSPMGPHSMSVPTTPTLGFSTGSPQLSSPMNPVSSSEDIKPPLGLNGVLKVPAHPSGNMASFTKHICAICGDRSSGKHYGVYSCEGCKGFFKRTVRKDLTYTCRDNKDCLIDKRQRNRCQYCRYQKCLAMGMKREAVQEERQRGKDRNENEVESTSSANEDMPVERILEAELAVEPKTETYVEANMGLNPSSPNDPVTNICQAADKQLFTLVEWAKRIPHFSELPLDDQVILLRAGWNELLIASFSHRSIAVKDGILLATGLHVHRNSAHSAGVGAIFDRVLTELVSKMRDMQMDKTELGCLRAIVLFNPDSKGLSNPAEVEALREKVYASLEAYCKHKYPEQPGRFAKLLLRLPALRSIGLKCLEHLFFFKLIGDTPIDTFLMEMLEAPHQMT
How it was run: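 Read-out: fluorescent reporter-transcript fragments quantified by capillary electrophoresis after RT-PCR. Transiently transfected HepG2 cells carrying GAL4-UAS reporters and NR-GAL4 chimeras were exposed to chemical for 24 h; activity scored as increase over DMSO.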

[7] = molecular target: human Retinoid X Receptor beta (RXRb), RXRB (gene 6257) (UniProt P28702); experiment: ATG_RXRb_TRANS: Attagene TRANS-FACTORIAL HepG2 Assay for human Retinoid X Receptor beta (RXRb) (AID 2283013)
Sequence of human Retinoid X Receptor beta (RXRb), RXRB (gene 6257) (P28702 whole entry, looked up, the tested form may be a part): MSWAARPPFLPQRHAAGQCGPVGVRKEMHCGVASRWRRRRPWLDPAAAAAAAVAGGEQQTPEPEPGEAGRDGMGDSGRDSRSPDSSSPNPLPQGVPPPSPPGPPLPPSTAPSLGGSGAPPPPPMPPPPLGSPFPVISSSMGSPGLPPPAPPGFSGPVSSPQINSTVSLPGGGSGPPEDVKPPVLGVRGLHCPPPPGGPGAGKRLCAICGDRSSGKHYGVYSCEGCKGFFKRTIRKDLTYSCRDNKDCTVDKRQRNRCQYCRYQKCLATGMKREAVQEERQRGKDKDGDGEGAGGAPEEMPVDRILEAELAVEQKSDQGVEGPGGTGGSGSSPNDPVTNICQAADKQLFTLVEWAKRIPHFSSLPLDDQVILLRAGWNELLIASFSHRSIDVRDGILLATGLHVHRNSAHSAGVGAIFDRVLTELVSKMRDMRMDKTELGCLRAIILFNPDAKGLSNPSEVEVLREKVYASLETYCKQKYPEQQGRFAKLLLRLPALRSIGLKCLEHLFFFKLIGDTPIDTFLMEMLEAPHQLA
How it was run: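 Read-out: reporter mRNA induction via RT-PCR plus capillary electrophoresis fluorescence, analysed as signal increase relative to DMSO. Cells were human HepG2, transiently transfected with GAL4-UAS reporter constructs and chimeric receptor-Gal4 fusions, dosed for 24 h.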

[8] = molecular target: human Thyroid Receptor alpha (THRa1), THRA (gene 7067) (UniProt P10827); experiment: ATG_THRa1_TRANS: Attagene TRANS-FACTORIAL HepG2 Assay for human Thyroid Receptor alpha (THRa1) (AID 2283014)
Sequence of human Thyroid Receptor alpha (THRa1), THRA (gene 7067) (P10827 whole entry, looked up, the tested form may be a part): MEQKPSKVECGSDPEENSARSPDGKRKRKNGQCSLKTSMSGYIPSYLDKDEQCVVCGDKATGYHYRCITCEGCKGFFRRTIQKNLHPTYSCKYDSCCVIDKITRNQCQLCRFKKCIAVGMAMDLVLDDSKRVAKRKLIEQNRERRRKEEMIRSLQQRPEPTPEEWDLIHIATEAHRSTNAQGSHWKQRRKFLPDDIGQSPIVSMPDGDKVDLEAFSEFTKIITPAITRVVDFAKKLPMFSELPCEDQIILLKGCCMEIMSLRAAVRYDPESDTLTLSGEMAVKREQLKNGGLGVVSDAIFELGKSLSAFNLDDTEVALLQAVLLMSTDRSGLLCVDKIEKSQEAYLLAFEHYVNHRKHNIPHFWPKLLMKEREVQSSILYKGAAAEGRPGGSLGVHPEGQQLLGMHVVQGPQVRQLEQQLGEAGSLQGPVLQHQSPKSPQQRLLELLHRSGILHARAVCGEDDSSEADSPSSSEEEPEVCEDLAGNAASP
How it was run: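 HepG2 cells transiently transfected with multiplexed GAL4-UAS reporter units for exogenous chimeric THRa1-Gal4; reporter mRNA measured 24 h after dosing by RT-PCR, 6-FAM labelling, HpaI digestion and capillary electrophoresis. Gain-of-signal fitted versus DMSO baseline.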

[9] = read-out: E-selectin (Homo sapiens) (UniProt P16581); experiment: BSK_3C_Eselectin: BioMAP Diversity Plus: 3C Assay for Eselectin Biomarker Activity (AID 2283015; active = hit-call score of the fitted dose curve at least 0.9, where 1 is the maximum; inactive = score below 0.9); details: primary human endothelial cells (HUVEC); actives raise or lower the signal
How it was run: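 Primary human umbilical vein endothelial cells (3C system) were dosed with chemical and cell-surface E-selectin measured by ELISA 24 h later. Bidirectional curve fitting used DMSO as negative control and baseline.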

[10] = read-out: Interleukin-1 alpha (IL1a), IL1A (gene 3552); experiment: BSK_BE3C_IL1a: BioMAP Diversity Plus: BE3C Assay for Interleukin-1 alpha (IL1a) Biomarker Activity (AID 2283016; active = hit-call score of the fitted dose curve at least 0.9, where 1 is the maximum; inactive = score below 0.9); details: primary human bronchial epithelial cells; actives raise or lower the signal
How it was run: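 ELISA read-out of IL-1a from human lung bronchial epithelial primary cells, 24 h post-dose. Gain or loss of signal fitted relative to DMSO negative control.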

[11] = read-out: Monocyte Chemoattractant Protein-1 (MCP1), CCL2 (gene 6347); experiment: BSK_4H_MCP1: BioMAP Diversity Plus: 4H Assay for Monocyte Chemoattractant Protein-1 (MCP1) Biomarker Activity (AID 2283018; active = hit-call score of the fitted dose curve at least 0.9, where 1 is the maximum; inactive = score below 0.9); details: primary human endothelial cells (HUVEC); actives raise or lower the signal
How it was run: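 HUVEC primary cells, 24 h post-dose, MCP-1 by ELISA. Gain or loss of signal fitted bidirectionally vs DMSO baseline. Cytotoxicity: SRB stain (0.1% after 10% TCA fixation), read 560 nm, parallel cultures.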

[12] = read-out: Human Leukocyte Antigen - DR isotype (HLADR), HLA-DRA (gene 3122); experiment: BSK_3C_HLADR: BioMAP Diversity Plus: 3C Assay for Human Leukocyte Antigen - DR isotype (HLADR) Biomarker Activity (AID 2283019; active = hit-call score of the fitted dose curve at least 0.9, where 1 is the maximum; inactive = score below 0.9); details: primary human endothelial cells (HUVEC); actives raise or lower the signal
How it was run: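 Primary human umbilical vein endothelial cells (3C system) were dosed with compound and cell-surface HLA-DR was quantified by ELISA at 24 h. Activity was fitted bidirectionally against DMSO as negative control and baseline.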

[13] = read-out: Interleukin-8 (IL8), CXCL8 (gene 3576); experiment: BSK_3C_IL8: BioMAP Diversity Plus: 3C Assay for Interleukin-8 (IL8) Biomarker Activity (AID 2283020; active = hit-call score of the fitted dose curve at least 0.9, where 1 is the maximum; inactive = score below 0.9); details: primary human endothelial cells (HUVEC); actives raise or lower the signal
How it was run: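 HUVEC, 3C stimulation; 24 h compound exposure; IL-8 read by ELISA; gain or loss of signal fitted relative to DMSO control.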

[14] = BSK_3C_SRB: Viability Assessment in the BioMAP Diversity Plus: 3C Assay (AID 2283023; active = hit-call score of the fitted dose curve at least 0.9, where 1 is the maximum; inactive = score below 0.9;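 note: fitted both ways against DMSO so a hit may be signal rise or drop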); details: primary human endothelial cells (HUVEC)
How it was run: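 Primary human umbilical vein endothelial cells in the 3C system were read 24 h after compound dosing. Total protein was stained with 0.1% sulforhodamine B after 10% TCA fixation and read at 560 nm, with bidirectional fitting against DMSO as baseline.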

[15] = read-out: Matrix Metallopeptidase 1 (MMP1), MMP1 (gene 4312); experiment: BSK_BE3C_MMP1: BioMAP Diversity Plus: BE3C Assay for Matrix Metallopeptidase 1 (MMP1) Biomarker Activity (AID 2283024; active = hit-call score of the fitted dose curve at least 0.9, where 1 is the maximum; inactive = score below 0.9); details: primary human bronchial epithelial cells; actives raise or lower the signal
How it was run: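 ELISA read-out of MMP1 in human lung bronchial epithelial primary cultures, 24 h post-dose; bidirectional curve fit vs DMSO baseline, gain or loss of signal scored.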

[16] = read-out: Monocyte Chemoattractant Protein-1 (MCP1), CCL2 (gene 6347); experiment: BSK_3C_MCP1: BioMAP Diversity Plus: 3C Assay for Monocyte Chemoattractant Protein-1 (MCP1) Biomarker Activity (AID 2283017; active = hit-call score of the fitted dose curve at least 0.9, where 1 is the maximum; inactive = score below 0.9); details: primary human endothelial cells (HUVEC); actives raise or lower the signal
How it was run: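 Primary human umbilical vein endothelial cells (3C system) were exposed to test chemical for 24 h, after which MCP-1 was quantified by ELISA. Activity was fitted bidirectionally against DMSO as negative control and baseline.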

[17] = read-out: Monokine induced gamma interferon (MIG), CXCL9 (gene 4283); experiment: BSK_3C_MIG: BioMAP Diversity Plus: 3C Assay for Monokine induced gamma interferon (MIG) Biomarker Activity (AID 2283021; active = hit-call score of the fitted dose curve at least 0.9, where 1 is the maximum; inactive = score below 0.9); details: primary human endothelial cells (HUVEC); actives raise or lower the signal
How it was run: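 HUVEC, 3C system; 24 h chemical exposure; MIG by ELISA; bidirectional fit vs DMSO baseline.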

[18] = molecular target: Retinoic acid receptor alpha (Homo sapiens) (UniProt P10276); experiment: ATG_RARa_TRANS: Attagene TRANS-FACTORIAL HepG2 Assay for human Retinoic Acid Receptor alpha (RARa) (AID 2283005)
Sequence of Retinoic acid receptor alpha (Homo sapiens) (P10276 whole entry, looked up, the tested form may be a part): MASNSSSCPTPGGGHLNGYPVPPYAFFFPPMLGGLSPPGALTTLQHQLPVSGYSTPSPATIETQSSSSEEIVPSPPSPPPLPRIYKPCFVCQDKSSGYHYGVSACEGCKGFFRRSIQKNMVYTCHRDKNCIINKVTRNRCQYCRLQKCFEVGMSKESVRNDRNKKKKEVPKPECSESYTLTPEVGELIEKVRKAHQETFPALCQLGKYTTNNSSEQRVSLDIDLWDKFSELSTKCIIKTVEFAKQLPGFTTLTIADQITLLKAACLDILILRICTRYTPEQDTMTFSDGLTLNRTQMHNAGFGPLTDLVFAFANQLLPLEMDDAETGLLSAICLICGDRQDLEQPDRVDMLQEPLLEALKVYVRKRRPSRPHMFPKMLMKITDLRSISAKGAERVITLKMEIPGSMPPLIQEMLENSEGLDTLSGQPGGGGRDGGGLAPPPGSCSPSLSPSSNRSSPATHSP
How it was run: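 HepG2 transiently transfected with multiplex GAL4-UAS reporter units including a human RARa–GAL4 chimera; 24 h compound exposure. Reporter mRNA quantified by RT-PCR, 6-FAM labeling and capillary electrophoresis; gain of signal versus DMSO.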

[19] = molecular target: human Retinoic Acid Receptor gamma (RARg), RARG (gene 5916) (UniProt P13631); experiment: ATG_RARg_TRANS: Attagene TRANS-FACTORIAL HepG2 Assay for human Retinoic Acid Receptor gamma (RARg) (AID 2283009)
Sequence of human Retinoic Acid Receptor gamma (RARg), RARG (gene 5916) (P13631 whole entry, looked up, the tested form may be a part): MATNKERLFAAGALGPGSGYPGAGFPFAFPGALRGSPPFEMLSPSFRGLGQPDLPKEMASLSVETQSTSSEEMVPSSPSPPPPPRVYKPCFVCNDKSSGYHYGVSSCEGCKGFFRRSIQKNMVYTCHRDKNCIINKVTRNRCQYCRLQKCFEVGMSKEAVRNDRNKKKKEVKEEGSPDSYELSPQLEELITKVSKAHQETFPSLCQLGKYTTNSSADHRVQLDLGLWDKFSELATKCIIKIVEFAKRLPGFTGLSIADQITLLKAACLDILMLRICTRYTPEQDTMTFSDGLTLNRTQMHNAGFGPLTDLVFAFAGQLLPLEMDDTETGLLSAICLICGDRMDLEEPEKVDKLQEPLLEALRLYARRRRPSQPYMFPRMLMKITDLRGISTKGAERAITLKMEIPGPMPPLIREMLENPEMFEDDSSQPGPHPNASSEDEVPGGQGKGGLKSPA
How it was run: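 Readout: reporter transcript levels via RT-PCR, 6-FAM primer-extension labelling, HpaI digestion and capillary electrophoresis. Cells: HepG2 carrying transfected RARg-GAL4 chimera plus UAS reporter set. Dosing 24 h; DMSO negative control.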

[20] = molecular target: human Vitamin D Receptor (VDR), VDR (gene 7421) (UniProt P11473); experiment: ATG_VDR_TRANS: Attagene TRANS-FACTORIAL HepG2 Assay for human Vitamin D Receptor (VDR) (AID 2283022)
How it was run: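 HepG2 cells were transiently transfected with multiple GAL4-UAS reporter units, so signal reflects exogenous chimeric receptor-Gal4 activity. After 24 h compound exposure, reporter mRNA was measured by RT-PCR, fluorescent labelling and capillary electrophoresis, fitted for gain of signal versus DMSO.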

Measured: AC50

Sequence of E-selectin (Homo sapiens) (P16581 whole entry, looked up): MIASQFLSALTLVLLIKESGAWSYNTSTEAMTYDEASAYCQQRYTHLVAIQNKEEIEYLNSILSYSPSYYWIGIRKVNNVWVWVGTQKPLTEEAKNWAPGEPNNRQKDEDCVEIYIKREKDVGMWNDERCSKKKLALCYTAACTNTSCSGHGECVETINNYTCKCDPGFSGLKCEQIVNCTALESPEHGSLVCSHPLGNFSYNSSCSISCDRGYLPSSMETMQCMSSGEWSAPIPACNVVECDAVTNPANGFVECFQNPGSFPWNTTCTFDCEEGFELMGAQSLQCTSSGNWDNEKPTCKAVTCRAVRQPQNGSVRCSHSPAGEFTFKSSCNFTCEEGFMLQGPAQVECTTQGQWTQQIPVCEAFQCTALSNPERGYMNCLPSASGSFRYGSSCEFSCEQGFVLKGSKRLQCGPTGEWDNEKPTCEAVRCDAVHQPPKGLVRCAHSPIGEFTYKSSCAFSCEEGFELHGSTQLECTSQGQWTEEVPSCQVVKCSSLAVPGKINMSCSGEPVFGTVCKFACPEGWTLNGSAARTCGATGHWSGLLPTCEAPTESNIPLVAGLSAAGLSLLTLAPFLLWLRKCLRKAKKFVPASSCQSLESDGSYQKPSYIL

CCC(C)(C#N)N=NC(C)(C#N)CC (configuration not stated)
not listed: [8] | [17] | [18] | [19] | [20]
inactive: all other assays above

c1ccc(-c2cccc(-c3ccccc3)c2)cc1
active: [1] 13.2 µM | [3] 11.5 µM | [7] 7.98 µM | [9] 11.4 µM | [10] 11.6 µM | [11] 5.91 µM | [12] 9.9 µM | [13] 7.45 µM | [14] 10.7 µM | [15] 0.136 µM
inactive: [2] | [4] | [6] | [17]

NC(=O)c1ccc(N)nc1
inactive: [18] | [3] | [19] | [4] | [5] | [6] | [8]

Cc1cc(C(F)(C(F)(F)F)C(F)(F)F)ccc1NC(=O)c1cccc(I)c1C(=O)NC(C)(C)CS(C)(=O)=O
inactive: [18] | [19] | [6]

CCCCOC(=O)COC(=O)c1ccccc1C(=O)OCCCC
inactive: [1] | [5] | [9] | [10] | [16] | [11] | [12] | [13] | [14] | [15]
active: [1] 26.1 µM | [2] 51.4 µM | [3] 27.4 µM

CCN(N=O)C(N)=O
inactive: [18] | [2] | [3] | [6]

O=S1OC[C@@H]2[C@H](CO1)[C@]1(Cl)C(Cl)=C(Cl)[C@@]2(Cl)C1(Cl)Cl (some centres not stated)
active: [3] 4.5 µM
inactive: [18] | [19] | [7] | [8] | [20]

C=CC(F)(C(F)(F)F)C(F)(F)C(F)(F)F (configuration not stated)
inactive: [18] | [2] | [19] | [6] | [7] | [20]

CCOP(=S)(OCC)OP(=S)(OCC)OCC
active: [1] 31.6 µM | [2] 25.8 µM | [3] 0.94 µM | [7] 50.2 µM | [9] 32.1 µM | [11] 33.5 µM | [12] 30.4 µM | [14] 26.6 µM
inactive: [4] | [6] | [8] | [10] | [13] | [15]
